Seven compounds from PubChem BioAssay (Tox21) can be followed below.

The structures appear in SMILES notation. Values without a mark were called inactive. Inconclusive results are not listed. Active and inactive are the calls of the source. Calls follow the shape of the dose curve; as a rule, active = well fitted curve in the direction sought with a large enough effect in the repeat runs; inconclusive = weak or mixed curves; inactive = no such curve, though single readings can be large; an effect the other way counts as inactive or inconclusive.

Assay [1] in a line: qHTS RealTime-Glo MT Cell Viability Assay in HEK293 cells - 16 hour (AID 1224872). Also: nearly all actives have a fitted effect of over 50% in size. Also: potency is read from the fitted curve at half-maximal effect. As to activity change, negative = cytotoxicity: top concentration of the series differs between compounds. In outline:
(§1)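 Homogeneous bioluminescent viability format in HEK293 cells (600 cells/well). Following 5 h at 37 C/5% CO2, 23 nL compound was pintooled; the signal was measured repeatedly during 40 h incubation.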
In general terms: qHTS replaces the single test concentration by a dilution series.

Assay [2] can be described thus: qHTS RealTime-Glo MT Cell Viability Assay in HepG2 cells - 8 hour (AID 1224873). Also: nearly all actives have a fitted effect of over 55% in size. Also: potency is read from the fitted curve at half-maximal effect. In outline: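 HepG2 cells mixed with RealTime-Glo MT reagents (NanoLuc plus cell-permeant prosubstrate) were seeded at 600 cells/well, incubated 5 h at 37 C/5% CO2, then pinned with compounds in DMSO; nonlytic luminescence tracked viability during 40 h treatment.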
Assay [3] is described as follows: qHTS RealTime-Glo MT Cell Viability Assay in HEK293 cells - 40 hour (AID 1224874). Also: nearly all actives have a fitted effect of over 50% in size. Also: potency is read from the fitted curve at half-maximal effect. Conditions: RealTime-Glo luminescence; max response: hits give low values. In outline:
(§2)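 Luminescence, which tracks viable cell number through reduction of the prosubstrate to a NanoLuc substrate, was read over continuous 37 C culture. Cells (600/well) were premixed with reagent and rested 5 h before 23 nL of compound in DMSO was pinned.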

The nature of assay [4]: A CellTox Green Cytotoxicity Assay to monitor cytotoxicity in HEK293 cells - 24 hour (AID 1224875). Also: nearly all actives have a fitted effect of over 45% in size. Also: potency is read from the fitted curve at half-maximal effect. As to activity change: series mostly up to about 77 µM. The method, boiled down: (§3)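 Fluorescence from a DNA-binding dye excluded by viable cells was measured repeatedly in the same HEK293 wells (600 cells/well) during continuous compound exposure at 37 C. Each assay gives one read point: 0, 8, 16, 24, 32 or 40 h.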
A short description of assay [5]: qHTS RealTime-Glo MT Cell Viability Assay in HepG2 cells - 32 hour (AID 1224877). Also: nearly all actives have a fitted effect of over 55% in size. Also: potency is read from the fitted curve at half-maximal effect. The method, boiled down:
(§4)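 Cell number in HepG2 cultures estimated from NanoLuc luminescence generated by metabolic reduction of a prosubstrate by living cells. The homogeneous, nonlytic format allowed repeated reads at 0, 8, 16, 24, 32 and 40 h of compound exposure.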

Assay [6] can be described thus: A CellTox Green Cytotoxicity Assay to monitor cytotoxicity in HepG2 cells - 24 hour (AID 1224878). Also: nearly all actives have a fitted effect of over 45% in size. Also: potency is read from the fitted curve at half-maximal effect. In outline: (§5)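 Real-time cytotoxicity: fluorescence of a cell-impermeant cyanine dye binding DNA of dead HepG2 cells, measured repeatedly (0–40 h) during compound exposure at 37 C. Cells seeded 600/well with reagent, dosed after 5 h.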
The nature of assay [7]: A CellTox Green Cytotoxicity Assay to monitor cytotoxicity in HepG2 cells - 40 hour (AID 1224879). Also: nearly all actives have a fitted effect of over 40% in size. Also: potency is read from the fitted curve at half-maximal effect. In outline: as §5
Assay [8] can be described thus: qHTS RealTime-Glo MT Cell Viability Assay in HEK293 cells - 0 hour (AID 1224880). Also: top concentration of the series differs between compounds; nearly all actives have a fitted effect of over 45% in size. The method, boiled down: as §2
Assay [9] is described as follows: A CellTox Green Cytotoxicity Assay to monitor cytotoxicity in HEK293 cells - 32 hour (AID 1224881). Also: nearly all actives have a fitted effect of over 40% in size. Also: potency is read from the fitted curve at half-maximal effect. The method, boiled down:
as §3

Assay [10] in a line: A CellTox Green Cytotoxicity Assay to monitor cytotoxicity in HepG2 cells - 0 hour (AID 1224882). Also: nearly all actives have a fitted effect of over 35% in size. In outline: as §5
A short description of assay [11]: A CellTox Green Cytotoxicity Assay to monitor cytotoxicity in HepG2 cells - 32 hour (AID 1224883). Also: nearly all actives have a fitted effect of over 50% in size. Also: potency is read from the fitted curve at half-maximal effect. In outline: as §5
Assay [12] in a line: A CellTox Green Cytotoxicity Assay to monitor cytotoxicity in HEK293 cells - 8 hour (AID 1224884). Also: nearly all actives have a fitted effect of over 35% in size. In outline:
as §3

Assay [13] in a line: qHTS RealTime-Glo MT Cell Viability Assay in HepG2 cells - 16 hour (AID 1224885). Also: nearly all actives have a fitted effect of over 50% in size. Also: potency is read from the fitted curve at half-maximal effect. In outline:
as §4

The nature of assay [14]: qHTS RealTime-Glo MT Cell Viability Assay in HEK293 cells - 24 hour (AID 1224886). Also: nearly all actives have a fitted effect of over 50% in size. Also: potency is read from the fitted curve at half-maximal effect. As to activity change, negative = cytotoxicity: top concentration of the series differs between compounds. In outline: as §1
Assay [15] in a line: qHTS RealTime-Glo MT Cell Viability Assay in HEK293 cells - 8 hour (AID 1224887). In outline:
as §2

The nature of assay [16]: A CellTox Green Cytotoxicity Assay to monitor cytotoxicity in HEK293 cells - 16 hour (AID 1224888). Also: nearly all actives have a fitted effect of over 35% in size. The method, boiled down:
as §3

The nature of assay [17]: qHTS RealTime-Glo MT Cell Viability Assay in HepG2 cells - 0 hour (AID 1224889). Also: nearly all actives have a fitted effect of over 50% in size. In outline:
as §4

Assay [18] can be described thus: A CellTox Green Cytotoxicity Assay to monitor cytotoxicity in HepG2 cells - 8 hour (AID 1224890). Also: nearly all actives have a fitted effect of over 45% in size. In outline:
as §5

Assay [19] is described as follows: qHTS assay to identify small molecule antagonists of the estrogen receptor alpha (ER-alpha) signaling pathway using the BG1 cell line in the presence of 0.1 nM 17-beta-estradiol - cell viability counter screen (AID 1259241). Also: nearly all actives have a fitted effect of over 40% in size. In outline: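 Viability in VM7Luc4E2 cells after 22 hr compound exposure under 0.1 nM 17beta-estradiol stimulation, by CellTiter-Fluor.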

The nature of assay [20]: A CellTox Green Cytotoxicity Assay to monitor cytotoxicity in HepG2 cells - 16 hour (AID 1224876). Also: nearly all actives have a fitted effect of over 45% in size. The method, boiled down: as §5
% is scaled to controls: 0 for no effect and ±100 for the full control effect.

`CCCCCCCC(=O)OCC`: the Potency result in [1], in assay [2], in assay [4], in [5], in assay [6] and in [7] was “inactive” throughout. Also, the Potency entry in [8], in [9], in assay [10], in assay [11], in [12] and in assay [13] was “inactive” in each case. The Potency result in [14], in assay [15], in [16], in assay [17], in [18] and in assay [19] was “inactive” throughout. Moreover, in [3], the max response was -3.83%.

Regarding `CS(C)(=O)=O`, the Potency entry in assay [1], in assay [2], in assay [20], in [5], in [6] and in [7] was “inactive” each time. Besides, the Potency result in assay [8], in [10], in assay [11], in assay [13], in [14] and in assay [15] was “inactive” throughout. Moreover, the Potency result in assay [17], in [18] and in assay [19] was “inactive” each time. The max response in assay [3] is -3.02%. In assay [9], the Potency is 19.5 µM (active).

Take `C/C=C/CO`: the Potency result in assay [1], in assay [2], in assay [4], in assay [5], in [6] and in assay [7] was “inactive” throughout. Besides, the Potency entry in [8], in [10], in assay [11], in assay [12], in assay [13] and in assay [14] was “inactive” each time. The Potency entry in assay [15], in assay [16], in assay [17], in assay [18] and in [19] was “inactive” each time. Moreover, in assay [3], the max response was 8.59%.

As to `CCOC(=O)[C@@](C)(N)Cc1ccc(O)c(O)c1`, the Potency entry in assay [1], in [2], in [4], in assay [5], in assay [8] and in assay [9] was “inactive” in each case. Also, the Potency entry in assay [12], in assay [13], in [14], in [15], in assay [16] and in [17] was “inactive” throughout. The max response in assay [3] is 0.793%.

For `C/C=C/C(=O)Oc1c(CCCCCC(C)C)cc([N+](=O)[O-])cc1[N+](=O)[O-]`, the Potency is 19.5 µM (active) in assay [1]; 21.9 µM (active) in assay [2]; 7.76 µM (active) in assay [3]; 38.9 µM (active) in assay [4]; 38.9 µM (active) in assay [5]; 38.9 µM (active) in assay [6]. Besides, the Potency in assay [7] is 38.9 µM (active); in assay [9] it was 38.9 µM (active); in assay [11], 38.9 µM (active); in [13], 21.9 µM (active); in assay [14] it was 19.5 µM (active). For the same compound, the Potency entry in [8] and in assay [18] was “inactive” throughout.

Regarding `CCC(=O)CC(C)CC` (configuration not stated), the activity change, negative = cytotoxicity was 5.55% [at 0.29 µM] in assay [1]; 6.1% [at 0.29 µM] in [8]; -3.03% [at 0.29 µM] in assay [14]; 3.45% [at 0.29 µM] in [15]; 5.37% [at 0.29 µM] in assay [17]; -17.1% [at 0.349 µM] in assay [19]. Further, the viability change, negative = cytotoxic in assay [2] was 1.82% [at 0.29 µM]. Further, the max response in assay [3] was 3.72%. Further, the activity change in assay [4] was 8.11% [at 0.29 µM, hits give high values]; in assay [16] it was 10.7% [at 0.29 µM, hits give high values]. The activity change, negative = cytotoxic is -0.929% [at 0.29 µM] in assay [5] and 0.759% [at 0.29 µM] in [13]. The cytotoxicity in assay [6] is 8.2% [at 0.29 µM]; in assay [10], 11.3% [at 0.29 µM]. Besides, the cytotoxicity increase in [7] is 5.43% [at 0.29 µM]; in [9], 9.56% [at 0.29 µM]; in [11] it was 8.4% [at 0.29 µM]; in [12] it was 19.1% [at 0.29 µM]; in [18], 2.33% [at 0.29 µM].

On to `CC(C)=CCCC(C)CCOC(=O)C(C)C` (configuration not stated), for which the Potency result in assay [1], in assay [2], in [4], in assay [5], in [6] and in assay [7] was “inactive” in each case. In addition, the Potency entry in [8], in assay [9], in assay [10], in assay [11], in [12] and in assay [13] was “inactive” each time. Besides, the Potency result in assay [15], in [16], in [17], in assay [18] and in [19] was “inactive” each time. Also, in assay [3], the max response is 12.8%.
